Data reported in PubChem BioAssay.
Values joined by “and” are separate entries in the source; they are usually repeats but may differ in a detail not shown here. Equal values may be shown once. Records with an inconclusive call do not appear. Active and inactive are the calls of the source.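 Rule for the calls, unless noted: active = normalized viability below 100% at a tested concentration; inactive = the rest.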

Assays:
[1] = stimulators of nuclear beta-catenin in C2C12, primary screen, imaging, WNT3A-conditioned medium, mouse C2C12, NPC library (AID 1117326; in the data active = nuclear beta-catenin stimulation mostly above about 4.2%, no sharp cut-off; inactive = mostly below about 10%); conditions: stronger effect = higher value
[2] = stimulators of insulin release from INS-1E, primary screen, cell-based, 5 mM glucose, NPC library (AID 1117329;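 active = compound raises insulin release from rat beta cells at 5 mM glucose, no numeric limit stated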); conditions: rat INS-1E insulin secretion, at 10 µM, stronger effect = higher value
[3] = growth inhibition of GSK3B-pretreated HCT116 cells – cell-based, CellTiter-Glo, 0.2 to 20 µM (AID 1117336;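 active = compounds lowering colon cancer cell viability after pretreatment blocking the GSK3B kinase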); conditions: HCT116 viability after GSK3B inhibitor, at 20 µM, stronger effect = higher value
[4] = inhibition of endothelial tube formation, primary screen, imaging, VEGF stimulated, CD31 staining, tube area, NPC library (AID 1117340;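 active = compound that reduces growth-factor-driven endothelial tube area in a mixed cell culture, no cutoff stated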); conditions: VEGF-stimulated ADSC/ECFC co-culture, at 10 µM, stronger effect = higher value
[5] = glucagon-like peptide 1 release enhancers, primary assay, NCI-H716 cell line, NPC library (AID 1117341;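 active = compound raises GLP1 secretion from the human gut endocrine cells, with no numeric limit stated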); conditions: NCI-H716 cells, at 10 µM, stronger effect = higher value
[6] = HCT116 colon cancer cell growth inhibition, primary screen, CellTiter-Glo luminescence, NPC library (AID 1117342;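 active = compounds that lower survival of HCT116 colon cancer cells in the luminescence readout, no numeric limit stated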); conditions: at 20 µM (top of the series)
[7] = CellTiter-Glo luminescent readout of SW480 viability loss, NPC library primary (AID 1117343;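 active = compounds that lower viability of the colon cancer cells in the luminescence readout, with no numeric limit stated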); conditions: CellTiter-Glo luminescence; at 20 µM (top of the series) unless noted
[8] = decreased DLD-1 cellular survival, CellTiter-Glo luminescent readout, NPC compound collection, primary HTS (AID 1117346;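 active = compounds that lower survival of DLD-1 colon cancer cells in the luminescence readout, no cutoff given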); conditions: DLD-1 viability, CellTiter-Glo luminescence; at 20 µM (top of the series)
[9] = growth inhibition of DIPG glioma cells, dose response, cell-based, JHH-DIPG-1, MIPE4.0, CellTiter-Glo, qHTS (AID 1347062; cut-off not given, nearly all actives have AC50 up to about 27 µM;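 for AC50: cells exposed to compound for two days before readout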); conditions: JHH-DIPG-1 viability, CellTiter-Glo ATP luminescence
[10] = growth inhibition of DIPG glioma cells, dose response, cell-based, SU-DIPG-IV, MIPE4.0, CellTiter-Glo, qHTS (AID 1347063; cut-off not given, nearly all actives have AC50 up to about 30 µM;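 note: compound exposure lasted 48 hours before the viability readout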); conditions: SU-DIPG-IV viability, CellTiter-Glo ATP luminescence
[11] = viability loss in pontine glioma line – cell-based, SU-DIPG-XXV, MIPE5.0, CellTiter-Glo, qHTS, dose response (AID 1347065; cut-off not given, nearly all actives have AC50 up to about 26 µM;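 note: cells exposed to compound for 48 hours before ATP readout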); conditions: CellTiter-Glo ATP luminescence
[12] = JHH-DIPG-1 glioma cell viability, MIPE5.0 library, CellTiter-Glo luminescence, qHTS (AID 1347067; cut-off not given, nearly all actives have AC50 up to about 26 µM;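 note: cells exposed to compound for 48 hours before readout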); conditions: JHH-DIPG-1 glioma viability, CellTiter-Glo ATP luminescence
[13] = sensitizers of A549 cells to miR-34 induction, primary screen, imaging, A549 dox-inducible miR-34, nuclei and caspase counts (AID 1347080;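 active = compounds whose cell count with miR-34 switched on is under 0.7 times the count with it off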); conditions: A549 miR-34 inducible, Hoechst nuclei count, 48 h
[14] = survival rescue of mitochondrial mutant cells in low glucose, primary screen, MELAS cybrids, Rieske KO mouse fibroblasts, CellTiter-Glo (AID 1508586;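 active = mean z-score across replicates of 1.96 or higher in either the MELAS or the Rieske mutant cell line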;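 note: z relative to plate mean and SD of compound and empty wells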)
[15] = ovarian cancer cell viability with rucaparib, profiling panel, oncology-focused library, rucaparib conditional (AID 1508598); conditions: patient-derived ovarian cancer cells, CellTiter-Glo viability, 144 h, stronger effect = lower value
[16] = SU-DIPG-VI glioma cell viability, MIPE4.0 library, CellTiter-Glo luminescence, qHTS (AID 1347066; cut-off not given, nearly all actives have AC50 up to about 30 µM;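 note: cells exposed to compound for 48 hours before readout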); conditions: CellTiter-Glo ATP luminescence
[17] = SU-DIPG-XXV glioma cell viability, MIPE5.0 library, qHTS (AID 1347068; cut-off not given, nearly all actives have IC50 up to about 30 µM)
[18] = liver-stage malaria parasite growth inhibition, primary screen, cell-based, HepG2, luciferase luminescence, HepG2 viability (AID 624349; in the data active = parasite load remaining mostly below about 12%, no sharp cut-off; inactive = mostly above about 10%;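 note: 100% = mean of DMSO negative control wells on the same plate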); conditions: P. berghei liver stage in HepG2, luciferase luminescence, concentration not given here; parasite load remaining: stronger effect = lower value; viability: measured here: HepG2 viability without parasites
[19] = viability rescue of complex I mutant cybrids, primary screen, cell-based, galactose medium, ATP luminescence (AID 1645843;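 active = z-score of at least 1.8 in each of two replicates, scored against plate mean and spread of sample wells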;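 note: positive z means more ATP and so rescue of galactose-driven cybrid death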); conditions: complex I mutant cybrid cells, 72 h, stronger effect = higher value
[20] = stronger effect = lower value, cell number ratio, induced over uninduced
[21] = measured here: relative caspase fold change +Dox/-Dox
[22] = measured here: total cells with miR-34 induction, stronger effect = lower value
[23] = measured here: total cells without miR-34 induction
[24] = MELAS cybrid survival, CellTiter-Glo 48 h, stronger effect = higher value
[25] = Rieske KO mouse fibroblast survival, CellTiter-Glo 72 h
[26] = at 0.000305 µM, OCI-C5x cells, with rucaparib 10 µM, 100% = cells with rucaparib alone
[27] = at 0.000305 µM, OCI-C5x cells, without rucaparib
[28] = at 0.000305 µM, OCI-P5x cells, with rucaparib 20 µM, 100% = cells with rucaparib alone
[29] = at 0.000305 µM, OCI-P5x cells, without rucaparib
[30] = at 0.00122 µM, OCI-C5x cells, with rucaparib 10 µM, 100% = cells with rucaparib alone
[31] = at 0.00122 µM, OCI-C5x cells, without rucaparib
[32] = at 0.00122 µM, OCI-P5x cells, with rucaparib 20 µM, 100% = cells with rucaparib alone
[33] = at 0.00122 µM, OCI-P5x cells, without rucaparib
[34] = at 0.00488 µM, OCI-C5x cells, with rucaparib 10 µM, 100% = cells with rucaparib alone
[35] = at 0.00488 µM, OCI-C5x cells, without rucaparib
[36] = at 0.00488 µM, OCI-P5x cells, with rucaparib 20 µM, 100% = cells with rucaparib alone
[37] = at 0.00488 µM, OCI-P5x cells, without rucaparib
[38] = at 0.0195 µM, OCI-C5x cells, with rucaparib 10 µM, 100% = cells with rucaparib alone
[39] = at 0.0195 µM, OCI-C5x cells, without rucaparib
[40] = at 0.0195 µM, OCI-P5x cells, with rucaparib 20 µM, 100% = cells with rucaparib alone
[41] = at 0.0195 µM, OCI-P5x cells, without rucaparib
[42] = at 0.0781 µM, OCI-C5x cells, with rucaparib 10 µM, 100% = cells with rucaparib alone
[43] = at 0.0781 µM, OCI-C5x cells, without rucaparib
[44] = at 0.0781 µM, OCI-P5x cells, with rucaparib 20 µM, 100% = cells with rucaparib alone
[45] = at 0.0781 µM, OCI-P5x cells, without rucaparib
[46] = at 0.313 µM, OCI-C5x cells, with rucaparib 10 µM, 100% = cells with rucaparib alone
[47] = at 0.313 µM, OCI-C5x cells, without rucaparib
[48] = at 0.313 µM, OCI-P5x cells, with rucaparib 20 µM, 100% = cells with rucaparib alone
[49] = at 0.313 µM, OCI-P5x cells, without rucaparib
[50] = at 1.25 µM, OCI-C5x cells, with rucaparib 10 µM, 100% = cells with rucaparib alone
[51] = at 1.25 µM, OCI-C5x cells, without rucaparib
[52] = at 1.25 µM, OCI-P5x cells, with rucaparib 20 µM, 100% = cells with rucaparib alone
[53] = at 1.25 µM, OCI-P5x cells, without rucaparib
[54] = at 5 µM, OCI-C5x cells, with rucaparib 10 µM, 100% = cells with rucaparib alone
[55] = at 5 µM, OCI-C5x cells, without rucaparib
[56] = at 5 µM, OCI-P5x cells, with rucaparib 20 µM, 100% = cells with rucaparib alone
[57] = at 5 µM, OCI-P5x cells, without rucaparib

COc1cc(Nc2c(C#N)cnc3cc(OCCCN4CCN(C)CC4)c(OC)cc23)c(Cl)cc1Cl
-0.399: z-score [14, 25]
-1%: nuclear beta-catenin stimulation ([1]; stimulation, at 2 µM)
active: viability decrease [3] 110% | GLP1 secretion stimulation [5] 47.9% | inhibition of viability [6] 113% | viability decrease (inhibition) [7] 132% | viability decrease (inhibition) [8] 102% | AC50 [9] 20.9 µM | AC50 [10] 20.9 µM | AC50 [11] 13.2 µM | AC50 [12] 11.8 µM | z-score [14, 24] 2.73 | viability [15, 28] 88.1% | viability [15, 29] 68.6% | viability [15, 32] 87.4% | viability [15, 33] 30.3% | viability [15, 40] 96.8% | viability [15, 44] 94.7% | viability [15, 48] 80.8% | viability [15, 49] 91% | viability [15, 52] 57.8% | viability [15, 53] 95.2% | viability [15, 54] 49.5% | viability [15, 55] 61.4% | viability [15, 56] 24.4% | viability [15, 57] 42%
inactive: nuclear beta-catenin stimulation ([1]; at 10 µM) 17.6% | insulin secretion stimulation [2] 2.2% | tube area decrease [4] 1.5% | fold change [13, 20] 0.893 | viability [15, 26] 120% | viability [15, 27] 107% | viability [15, 30] 121% | viability [15, 31] 109% | viability [15, 34] 119% | viability [15, 35] 107% | viability [15, 36] 101% | viability [15, 37] 102% | viability [15, 38] 122% | viability [15, 39] 104% | viability [15, 41] 102% | viability [15, 42] 132% | viability [15, 43] 111% | viability [15, 45] 103% | viability [15, 46] 125% | viability [15, 47] 101% | viability [15, 50] 113% | viability [15, 51] 108%
986: cell count [13, 22]
0.682: fold change [13, 21]
1100: cell count [13, 23]

O=C(O)c1nc(=O)[nH]c(=O)[nH]1
0.2%: nuclear beta-catenin stimulation ([1]; stimulation, at 2 µM)
inactive: nuclear beta-catenin stimulation ([1]; at 10 µM) 0.4% | insulin secretion stimulation [2] -2.5% | viability decrease [3] -8.95% | tube area decrease [4] -8.3% | GLP1 secretion stimulation [5] 0.9% | inhibition of viability [6] -17.1% | viability decrease (inhibition) [7] 29% | viability decrease (inhibition) [8] 12.8% | outcome [9] | outcome [10] | outcome [11] | outcome [16] | outcome [12] | outcome [17]

C[C@@H]1C[C@H]2[C@@H]3CCC4=CC(=O)C=C[C@]4(C)[C@@]3(Cl)[C@@H](O)C[C@]2(C)[C@@]1(OC(=O)c1ccco1)C(=O)CCl
1.68: fold change [13, 21]
inactive: parasite load remaining [18] 101% and 89.2% | nuclear beta-catenin stimulation ([1]; at 10 µM) 23.1% | insulin secretion stimulation [2] -0.7% | viability decrease [3] -43% | GLP1 secretion stimulation [5] 3.9% | outcome [17] | fold change [13, 20] 0.786 | z-score [14, 24] -1.01
5090: cell count [13, 23]
-0.104: z-score [14, 25]
4000: cell count [13, 22]
90.7% and 72.5%: viability [18]
active: tube area decrease [4] 99.7% | inhibition of viability [6] 67% | viability decrease (inhibition) [7] 119% | viability decrease (inhibition) [8] 95.5% | AC50 [9] 4.69 µM | AC50 [10] 13.2 µM | AC50 [11] 29.5 µM | AC50 [16] 20.9 µM
2.8%: nuclear beta-catenin stimulation ([1]; stimulation, at 2 µM)

CC(C)(C)C(=O)OCOP(=O)(COCCn1cnc2c(N)ncnc21)OCOC(=O)C(C)(C)C
active: nuclear beta-catenin stimulation ([1]; at 10 µM) 79.6% | viability decrease [3] 95.4% | tube area decrease [4] 100% | inhibition of viability [6] 73.3% | viability decrease (inhibition) [7] 95.4% | viability decrease (inhibition) [8] 78.5% | AC50 [10] 7.43 µM | AC50 [11] 20.9 µM | AC50 [16] 16.6 µM
0.703 and 1.46: fold change [13, 21]
inactive: insulin secretion stimulation [2] 3.5% | GLP1 secretion stimulation [5] 2.8% | outcome [17] | fold change [13, 20] 0.906 and 0.857 | z-score [14, 24] -0.539 and -0.165 | z-score [19] -0.625
0.795 and 0.351: z-score [14, 25]
72.7%: nuclear beta-catenin stimulation ([1]; stimulation, at 2 µM)
6600 and 5960: cell count [13, 23]
5980 and 5100: cell count [13, 22]

C#Cc1cccc(Nc2ncnc3cc(OCCOC)c(OCCOC)cc23)c1
4550: cell count [13, 22]
-0.563 and 2.07: z-score [14, 25]
-0.8%: nuclear beta-catenin stimulation ([1]; stimulation, at 2 µM)
active: viability decrease [3] 72.1% | inhibition of viability [6] 59.4% | viability decrease (inhibition) [8] 83.4% | AC50 [9] 7.43 µM | AC50 [10] 7.43 µM | AC50 [11] 7.42 µM | viability [15, 29] 93.6% | viability [15, 33] 96.4% | viability [15, 41] 97.9% | viability [15, 45] 99% | viability [15, 49] 91.2% | viability [15, 50] 76% | viability [15, 51] 91.8% | viability [15, 53] 83% | viability [15, 54] 39.7% | viability [15, 55] 62.2% | viability [15, 56] 76.9% | viability [15, 57] 66.3%
inactive: parasite load remaining [18] 380% | nuclear beta-catenin stimulation ([1]; at 10 µM) 1.3% | insulin secretion stimulation [2] 1.8% | tube area decrease [4] -49.7% | GLP1 secretion stimulation [5] 1.7% | viability decrease (inhibition) [7] 34.2% | fold change [13, 20] 0.807 | viability [15, 26] 108% | viability [15, 27] 109% | viability [15, 28] 121% | viability [15, 30] 105% | viability [15, 31] 109% | viability [15, 32] 142% | viability [15, 34] 109% | viability [15, 35] 104% | viability [15, 36] 111% | viability [15, 37] 101% | viability [15, 38] 105% | viability [15, 39] 101% | viability [15, 40] 122% | viability [15, 42] 102% | viability [15, 43] 106% | viability [15, 44] 135% | viability [15, 46] 101% | viability [15, 47] 104% | viability [15, 48] 109% | viability [15, 52] 101% | z-score [19] 1.06
2.01 (active) and 0.197: z-score [14, 24]
1.12: fold change [13, 21]
168%: viability [18]
5640: cell count [13, 23]
